hcDAF12 agonist: activators of H. contortus DAF-12 nuclear receptor. HEK293 hcDAF-12 lit1-tk-luc reporter, luminescence; 0% DMSO, 100% Δ7-dafachronic acid. activation, % at 6.8 µM. 370,000 compounds, 1.4% hits;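 active = activation above the mean of all tested compounds plus 3 SD, cut at about 5.5% in these data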
DAX1 inh-1: DAX1 (NR0B1) inhibition, primary screen; HEK293T StAR-luciferase reporter, SF-1/DAX-1 repression relief; inhibition, % at 6.8 µM; 370,000 compounds, 1.1% hits; AID 652010;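 active = inhibition above the mean over all tested compounds plus 3 SD, cut at about 3.6% in these data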;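 also: higher inhibition means more luminescence from relief of DAX-1 repression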
DAX1 inh-2: inhibits human nuclear receptor DAX1 | P51843 | HEK293 Gal4-DAX1 luciferase reporter, luminescence | inhibition, % at 6.75 µM | 340,000 compounds, 0.99% hits | AID 504766;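 active = inhibition above the mean over all tested compounds plus 3 SD, cut at about 4.2% in these data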;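 also: inhibition shows as a rise in luminescence from relieved DAX1 repression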
Target sequence (P51843 207-470 limits assumed): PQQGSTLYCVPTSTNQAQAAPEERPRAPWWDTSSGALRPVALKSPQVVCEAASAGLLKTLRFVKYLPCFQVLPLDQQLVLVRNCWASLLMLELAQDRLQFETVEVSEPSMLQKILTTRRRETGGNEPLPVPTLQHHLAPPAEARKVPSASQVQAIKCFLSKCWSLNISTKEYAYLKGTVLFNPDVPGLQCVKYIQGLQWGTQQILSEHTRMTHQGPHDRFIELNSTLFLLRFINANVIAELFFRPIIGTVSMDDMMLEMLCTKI
hgDAF-12 ag: activates the H. glycines DAF-12 receptor ligand-binding domain. HEK293 GAL4-hgDAF12 UAS-luciferase reporter, agonist luminescence; normalized to butyrate control. activation, % at 6.8 µM. 370,000 compounds, 1.8% hits. AID 687014;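 active = activation above a cutoff set at the mean of all screened compounds plus 3 SD, cut at about 10% in these data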
ssDAF12 agonist: activators of S. stercoralis DAF-12 nuclear receptor. AID 652126. HEK293 ssDAF-12/GRIP1 lit1-tk-luc reporter, luminescence; % of 3 µM dafachronic acid response. 370,000 compounds, 1% hits. activation, % at 6.8 µM;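 active = activation above the mean over all tested compounds plus 3 SD, cut at about 0.9% in these data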
GAA850 FXN act: increases GAA850 frataxin promoter reporter activity; HEK293 lucGAA850 FXN promoter luciferase reporter, 24 h; percent of 10 µM SAHA response; activation, % at 6 µM; 360,000 compounds, 0.56% hits; AID 540364;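 active = activation above the average of all compounds screened plus 3 SD, cutoff fixed separately per campaign, cut at about 7.5% in these data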
hgDAF12 conf: confirmation of H. glycines DAF-12 agonists; 3,300 compounds, 80% hits; activation, % at 6.8 µM; HEK293 GAL4-hgDAF12 luciferase reporter, agonist mode; percent of butyrate response; shares compounds with hgDAF-12 ag; AID 743050;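 active = mean activation over triplicate wells above the hit cutoff derived from the earlier primary screen, cut at about 11% in these data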
LXR ag 2: counter-screen for DAF-12 agonists: agonists of human LXR-beta; shares compounds with hgDAF-12 ag; HEK293 Gal4-LXR luciferase reporter, 24 h; activation, % at 6.8 µM; 3,300 tested, under 10 active;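 active = mean activation of the triplicate above a set limit carried over from the primary screen, none filed active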
A number is an active result; i = inactive; nt = no result given. In the library only some 4.5% were active in any assay of this set; here they are far more common.

SMILES	hcDAF12 agonist	DAX1 inh-1	DAX1 inh-2	hgDAF-12 ag	ssDAF12 agonist	GAA850 FXN act	hgDAF12 conf	LXR ag 2
Cc1ccc(SCC(=O)OCC(=O)NCCCc2ccccc2)cc1	i	i	i	i	i	i	nt	nt
COc1ccc(CCNC(=O)C2CCN(C(=O)c3ccc([N+](=O)[O-])cc3)CC2)cc1	i	i	i	i	i	i	nt	nt
Cc1ccc(NC(=O)c2cc3cccc([N+](=O)[O-])c3[nH]2)cc1	i	i	i	13	1.3	i	19	i
Cc1ccnc(NC(=O)c2cccc(NS(=O)(=O)c3ccccc3C)c2)c1	i	i	i	i	i	i	nt	nt
COc1cc(OC)cc(C(=O)N2CCCc3ccccc32)c1	i	i	i	i	i	i	nt	nt
COc1ccc(C(=O)Nc2ccc3c(c2)OCCO3)cc1Br	i	i	i	15	i	i	15	i
O=c1[nH]c(NCCO)nnc1Cc1ccccc1	i	i	i	i	i	i	nt	nt
O=c1cc(-c2ccc(O)cc2)oc2cc(O)cc(O)c12	i	3.8	i	18	i	i	i	i
O=C(Nc1ccc(NC(=O)c2ccccc2F)cn1)c1ccco1	i	i	i	14	i	i	i	i
O=C(Cn1cnc2ccccc2c1=O)c1ccc2ccccc2c1	i	i	i	i	i	i	nt	nt
CCNC(=S)N1CCCC(c2nc3ccc(C)cc3[nH]2)C1 (stereo not given)	i	i	i	i	i	i	nt	nt
CN(C)c1ccc(C2=NOC(CN3C(=O)c4ccccc4S3(=O)=O)C2)cc1 (stereo not given)	i	i	i	13.5	i	i	17.5	i
CSc1ccc(-c2cnc(N3CCC(C(N)=O)CC3)s2)cc1	i	nt	nt	21	i	nt	17	i
Cn1cc(C2N3CC4(C)CN2CC(C)(C3)C4=O)c2ccccc21 (stereo not given)	i	i	i	16	i	i	i	i
O=c1c(O)c(-c2ccc(O)cc2)oc2cc(O)cc(O)c12	i	i	i	15	i	i	i	i
O=C(NCC1CCCO1)C1CCN(S(=O)(=O)c2ccccc2)CC1 (stereo not given)	i	i	i	i	i	i	nt	nt
CSc1nc(=O)n(CCC#N)nc1SC	i	i	nt	i	i	nt	nt	nt
CCC(C(=O)Nc1ccccc1N1CCCC1)c1cccc(C)c1 (stereo not given)	i	i	nt	i	i	nt	nt	nt
O=C(CNC(=O)c1cccs1)c1ccc(Br)cc1	i	i	i	14.9	i	i	14.0	i
COc1ccc(C2CC(c3ccc4ccccc4c3)=NN2C(=O)CN2CCC(C(N)=O)CC2)cc1 (stereo not given)	i	i	i	13	i	i	i	i
O=C(N/N=C/c1cccc([N+](=O)[O-])c1)c1cccs1	i	i	i	i	i	i	nt	nt
C#CCN1CC(N(C)CCOC(=O)c2ccc([N+](=O)[O-])cc2)CS1(=O)=O (stereo not given)	i	i	nt	i	i	nt	nt	nt
CCn1c(=O)c(C(=O)Nc2ccccc2)c(O)c2ccccc21	i	i	i	i	i	i	nt	nt
O=C(CN1CCN(S(=O)(=O)c2cccs2)CC1)N1CCCCC1	i	i	i	i	i	i	nt	nt
COC(=O)[C@]12C[C@H](CC(=O)NCc3cccc(C(F)(F)F)c3)C(=O)N(CCc3ccc(OC)c(OC)c3)C1=C[C@H](C1CCCC1)O[C@@H]2C	i	i	nt	i	i	nt	nt	nt
SMILES	hcDAF12 agonist	DAX1 inh-1	DAX1 inh-2	hgDAF-12 ag	ssDAF12 agonist	GAA850 FXN act	hgDAF12 conf	LXR ag 2
Cc1nc2cc(C(=O)O)ccc2s1	i	i	i	15	i	i	17	i
O=C(CCNc1ccc(F)c(Cl)c1)c1ccco1	i	i	i	i	i	i	nt	nt
O=C(NCCc1ccccc1)c1cccc(NC(=O)C2CC2)c1	i	i	i	17	i	i	13	i
COc1ccc(CCNC(=O)Nc2ccccc2[N+](=O)[O-])cc1	i	i	nt	16	i	i	i	i
CSCCC(NS(=O)(=O)c1ccccc1F)C(=O)N1CCCCCCC1 (stereo not given)	i	i	i	i	i	i	nt	nt
Cc1ccc(/C=C/C2=NN(C)C(=O)CC2)cc1	i	i	i	14.1	i	i	15.3	i
COc1nc(-c2ccccc2)nnc1-c1ccccc1	15	i	i	15	1.3	i	20	i
CN(C)c1cccc(/C=C2\CC3(OC(=O)c4ccccc4)CCCN2C3)c1 (stereo not given)	i	i	nt	22.4	i	nt	i	i
CCN(CC)c1ccc2cc(C(=O)Nc3ccccn3)c(=O)oc2c1	i	i	i	14	i	i	18	i
COc1cccc(NC(=O)Nc2cc(C(=O)O)ccc2C)c1	i	i	i	i	i	i	nt	nt
COc1ccc(/C=N/NC(=O)c2cccnc2)cc1	i	i	i	i	i	i	nt	nt
Cn1c(NCCN2CCCC2)nc2cc(-c3ccccc3)sc2c1=O	i	i	nt	i	i	i	nt	nt
FC(F)(F)c1ccc(Cn2ccc3ccc(-c4ccc5ccn(Cc6ccccc6)c5c4)cc32)cc1	i	i	nt	i	i	nt	nt	nt
CCCCNc1ncnc2c1cnn2-c1ccccc1	i	i	i	20	i	i	17	i
C#CCN1C(=O)S/C(=C/c2cc(C)n(CC)c2C)C1=O	i	i	i	18	i	i	20	i
O=C(CNS(=O)(=O)c1ccccc1Br)OCC(=O)N1CCc2ccccc21	i	i	i	i	i	i	nt	nt
COc1ccc(-c2cc(-c3ccc(OC)c(OC)c3)n[nH]2)c(O)c1	i	i	i	i	i	i	nt	nt
CCOC(=O)N1N=C(c2ccccc2)CC1(O)C(C)(F)F (stereo not given)	i	i	i	i	i	i	nt	nt
CNc1nc(-c2ccc3c(c2)CCN3C(=O)c2ccccc2C)cs1	i	i	i	21.1	i	i	15.2	i
COc1ccc(CCNC(=O)CN(c2ccccc2OC)S(C)(=O)=O)cc1	i	i	i	i	i	i	nt	nt
Cc1cc(C(=O)CSc2ncccn2)c(C)n1-c1cccc(F)c1	6.1	4.3	i	14	2.3	i	15	i
COC(=O)[C@H](C(C)C)N1Cc2nnn(Cc3ccccc3)c2-c2ccccc2S1(=O)=O	i	i	nt	i	i	nt	nt	nt
Cc1nonc1C1CCCN1C(=O)c1cc(COc2ccc(F)cc2F)on1 (stereo not given)	i	i	i	14.6	i	i	11.5	i
CCOC(=O)c1ccc(OS(=O)(=O)c2ccccc2)c(OC)c1	i	i	i	16	i	i	11	i
S=c1[nH]nc(-c2cc(-c3ccccc3)n[nH]2)n1N=Cc1cccc(OCc2ccccc2)c1	i	i	nt	i	i	nt	nt	nt
CC1CC(C)CN(S(=O)(=O)c2ccc3c(c2)CCN3C(=O)C2CC2)C1 (stereo not given)	i	i	i	i	i	i	nt	nt
O=C(N/N=C/c1ccccn1)c1cc(-c2cccc3ccccc23)n[nH]1	i	i	6.6	14	i	i	i	i

Source: PubChem BioAssay (The Scripps Research Institute Molecular Screening Center)
